SMILES strings stand for the structures. Active and inactive are the calls of the source. Rule for the calls: active = hit-call score of the fitted dose curve at least 0.9, where 1 is the maximum; inactive = score below 0.9.

By AC50 is commonly meant the midpoint of the concentration-response curve, whichever way the signal moves.

What all share (conditions): mRNA level, 48 h; actives raise or lower the signal
Read-out in test [1]: Cytochrome P450 (CYP24A1), CYP24A1 (gene 1591)
The experiment in a line: LTEA_HepaRG_CYP24A1: Life Technologies and Expression Analysis (LTEA) Assay for Cytochrome P450 (CYP24A1) using HepaRG (AID 2283478). In short, it runs like this: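 qRT-PCR read-out: CYP24A1 transcript levels normalized to three housekeeping genes, bidirectional curve fits against 0.5% DMSO baseline. Human HepaRG cells treated 48 h with chemicals at eight concentrations from 100 uM in half-log steps.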

Read-out in test [2]: Cytochrome P450 (CYP1A2), CYP1A2 (gene 1544)
The experiment in a line: LTEA_HepaRG_CYP1A2: Life Technologies and Expression Analysis (LTEA) Assay for Cytochrome P450 (CYP1A2) using HepaRG (AID 2283479). In short, it runs like this:
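HepaRG, 48 h exposure, top 100 uM, half-log 8-pt, 0.5% DMSO vehicle, duplicates. Readout: TaqMan qRT-PCR of CYP1A2 mRNA, housekeeping-normalized (ACTB/GAPDH/POLR2A). Gain/loss fit relative to DMSO baseline.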

Read-out in test [3]: cysteine-aspartic acid protease (CASP8), CASP8 (gene 841)
The experiment in a line: LTEA_HepaRG_CASP8: Life Technologies and Expression Analysis (LTEA) Assay for cysteine-aspartic acid protease (CASP8) using HepaRG (AID 2283480). In short, it runs like this:
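HepaRG, 48 h exposure, duplicate wells; 8 conc, half-log from 100 uM, 0.5% DMSO. Serum-free induction medium. CASP8 mRNA by TaqMan qRT-PCR, norm. ACTB/GAPDH/POLR2A; gain/loss fitted vs DMSO.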

Read-out in test [4]: Cytochrome P450 (CYP2B6), CYP2B6 (gene 1555)
The experiment in a line: LTEA_HepaRG_CYP2B6: Life Technologies and Expression Analysis (LTEA) Assay for Cytochrome P450 (CYP2B6) using HepaRG (AID 2283481). In short, it runs like this:
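Read-out is CYP2B6 mRNA by TaqMan qRT-PCR, normalized to three housekeeping genes and fitted bidirectionally against 0.5% DMSO baseline. Human HepaRG cells received test chemicals for 48 h, top concentration 100 uM, half-log dilutions.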

Read-out in test [5]: Cytochrome P450 2C19 (Homo sapiens) (UniProt P33261)
Briefly: LTEA_HepaRG_CYP2C19: Life Technologies and Expression Analysis (LTEA) Assay for CYP2C19 using HepaRG (AID 2283482). An outline of the steps: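 HepaRG, 48 h chemical exposure, 8-pt half-log series from 100 uM in 0.5% DMSO, duplicates. Readout: CYP2C19 mRNA by TaqMan qRT-PCR, housekeeping-normalized. Bidirectional fit vs DMSO baseline; phenobarbital 1mM as induction control.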

Read-out in another test: CYP2C8 (gene 1558)
Briefly: LTEA_HepaRG_CYP2C8: Life Technologies and Expression Analysis (LTEA) Assay for CYP2C8 using HepaRG (AID 2283483). In short, it runs like this:
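CYP2C8 mRNA induction or loss, by qRT-PCR normalized to ACTB/GAPDH/POLR2A, is read in HepaRG cells after 48 h treatment. Concentrations run from 100 uM down in half-log dilutions, with 0.5% DMSO as vehicle and baseline.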

Read-out in the next test: CYP2C9 (gene 1559)
Briefly: LTEA_HepaRG_CYP2C9: Life Technologies and Expression Analysis (LTEA) Assay for CYP2C9 using HepaRG (AID 2283484). In short, it runs like this: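 Cells plated 48 h, switched to serum-free induction medium, then treated in duplicate for 48 h at eight concentrations (max 100 uM, 0.5% DMSO). RNA then analysed by qRT-PCR for CYP2C9; curves fitted in both directions relative to DMSO.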

Read-out in the next test: CYP2E1 (gene 1571)
Briefly: LTEA_HepaRG_CYP2E1: Life Technologies and Expression Analysis (LTEA) Assay for CYP2E1 using HepaRG (AID 2283485). An outline of the steps: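 Human liver line HepaRG, plated 48 h, then serum-free induction medium + chemical x 48 h; 8-pt CRC from 100 uM, half-log, 0.5% DMSO, n=2. Readout: CYP2E1 mRNA qRT-PCR vs ACTB/GAPDH/POLR2A; bidirectional fit vs DMSO.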

Read-out in test [6]: Cytochrome P450 3A4 (Homo sapiens) (UniProt P08684)
The experiment in a line: LTEA_HepaRG_CYP3A4: Life Technologies and Expression Analysis (LTEA) Assay for CYP3A4 using HepaRG (AID 2283487). In short, it runs like this:
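HepaRG, 48 h exposure, 8-pt CRC from 100 uM (half-log), 0.5% DMSO, duplicates; serum-free induction medium. Readout: CYP3A4 mRNA, qRT-PCR, ACTB/GAPDH/POLR2A normalization. Bidirectional fit vs DMSO.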

Read-out in test [7]: DNA damage-inducible transcript 3 (DDIT3), DDIT3 (gene 1649)
Briefly: LTEA_HepaRG_DDIT3: Life Technologies and Expression Analysis (LTEA) Assay for DNA damage-inducible transcript 3 (DDIT3) using HepaRG (AID 2283488). In short, it runs like this: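 HepaRG plated 48 h, switched to serum-free induction medium, dosed 48 h (100 uM top, half-log, 8 pts, 0.5% DMSO, n=2); RNA isolated; DDIT3 by qRT-PCR; bidirectional curve fit vs DMSO.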

Read-out in test [8]: Pro-epidermal growth factor (Homo sapiens) (UniProt P01133)
The experiment in a line: LTEA_HepaRG_EGF: Life Technologies and Expression Analysis (LTEA) Assay for Epidermal growth factor (EGF) using HepaRG (AID 2283489). In short, it runs like this:
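qRT-PCR readout of EGF transcript after 48 h chemical exposure of HepaRG cells; eight concentrations from 100 uM down in half-log steps, duplicate wells, 0.5% DMSO vehicle. Bidirectional curve fitting against DMSO baseline.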

Read-out in test [9]: Early growth response protein 1 (EGR1) transcription factor, EGR1 (gene 1958)
Briefly: LTEA_HepaRG_EGR1: Life Technologies and Expression Analysis (LTEA) Assay for Early growth response protein 1 (EGR1) transcription factor using HepaRG (AID 2283490). An outline of the steps: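 Read-out is EGR1 mRNA level by qRT-PCR, normalized to three housekeeping genes and analysed for gain or loss of signal against 0.5% DMSO. Source cells: human HepaRG, treated 48 h at up to 100 uM in half-log dilutions.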

Read-out in test [10]: Ezrin (EZR), EZR (gene 7430)
The experiment in a line: LTEA_HepaRG_EZR: Life Technologies and Expression Analysis (LTEA) Assay for Ezrin (EZR) using HepaRG (AID 2283491). In short, it runs like this: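 Read-out is EZR transcript level by qRT-PCR, normalized to three housekeeping genes and fitted bidirectionally against the DMSO control. Human HepaRG cells received test chemicals for 48 h at eight half-log concentrations up to 100 uM in 0.5% DMSO.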

Read-out in test [11]: Cytochrome P450 3A7 (Homo sapiens) (UniProt P24462)
Briefly: LTEA_HepaRG_CYP3A7: Life Technologies and Expression Analysis (LTEA) Assay for CYP3A7 using HepaRG (AID 2283492). In short, it runs like this: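 CYP3A7 transcript levels were read by TaqMan qRT-PCR on Fluidigm arrays after 48 h chemical exposure of human HepaRG cells, with housekeeping-gene normalisation. Eight half-log concentrations up to 100 uM in 0.5% DMSO were tested in duplicate.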

Read-out in a further test: CYP3A5 (gene 1577)
Briefly: LTEA_HepaRG_CYP3A5: Life Technologies and Expression Analysis (LTEA) Assay for CYP3A5 using HepaRG (AID 2283493). In short, it runs like this:
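HepaRG plated 48 h, switched to serum-free induction medium, chemicals added 48 h (max 100 uM, half-log, 0.5% DMSO). RNA isolated; CYP3A5 by TaqMan qRT-PCR. Gain/loss vs DMSO.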

Read-out in test [12]: Fatty Acid-Binding Protein 1 (FABP1), FABP1 (gene 2168)
Briefly: LTEA_HepaRG_FABP1: Life Technologies and Expression Analysis (LTEA) Assay for Fatty Acid-Binding Protein 1 (FABP1) using HepaRG (AID 2283494). An outline of the steps:
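HepaRG, 48 h post-plating switched to serum-free induction medium, then dosed 48 h (duplicate, 8 pts, ≤100 uM, 0.5% DMSO). RNA → Fluidigm TaqMan qRT-PCR, FABP1 normed to ACTB/GAPDH/POLR2A. Bidirectional curve fit vs DMSO.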

Read-out in test [13]: Cytochrome P450 7A1 (Homo sapiens) (UniProt P22680)
Briefly: LTEA_HepaRG_CYP7A1: Life Technologies and Expression Analysis (LTEA) Assay for Cytochrome P450 7A1 (CYP7A1) using HepaRG (AID 2283496). In short, it runs like this: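 HepaRG cells plated 48 h, then switched to serum-free induction medium and exposed in duplicate for 48 h to 8-point half-log series from 100 uM in 0.5% DMSO. CYP7A1 mRNA by qRT-PCR (TaqMan), normalized to ACTB/GAPDH/POLR2A; bidirectional fit versus DMSO.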

Read-out in test [14]: Glutathione S-Transferase (GSTA2), GSTA2 (gene 2939)
Briefly: LTEA_HepaRG_GSTA2: Life Technologies and Expression Analysis (LTEA) Assay for Glutathione S-Transferase (GSTA2) using HepaRG (AID 2283497). In short, it runs like this: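 HepaRG, 48 h dosing, 8-pt half-log CRC from 100 uM, 0.5% DMSO vehicle, n=2; RNA → Fluidigm TaqMan qRT-PCR; GSTA2 vs ACTB/GAPDH/POLR2A; gain/loss fit vs DMSO.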

Read-out in a further test: CYP4A11 (gene 1579)
Briefly: LTEA_HepaRG_CYP4A11: Life Technologies and Expression Analysis (LTEA) Assay for CYP4A11 using HepaRG (AID 2283486). An outline of the steps:
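CYP4A11 transcript levels were quantified by TaqMan qRT-PCR after HepaRG human liver cells were treated for 48 hours with test chemicals (top 100 uM, half-log dilutions, 0.5% DMSO). Gain or loss of signal was fitted relative to DMSO.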

Read-out in test [15]: Cytochrome P450 4A22 (Homo sapiens) (UniProt Q5TCH4)
The experiment in a line: LTEA_HepaRG_CYP4A22: Life Technologies and Expression Analysis (LTEA) Assay for Cytochrome P450 4A22 (CYP4A22) using HepaRG (AID 2283495). An outline of the steps:
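HepaRG, 48 h post-plating -> serum-free induction medium; dosed 48 h, duplicate, 8 conc. (100 uM top, half-log), 0.5% DMSO. Readout: CYP4A22 mRNA by qRT-PCR, ACTB/GAPDH/POLR2A normalization; gain/loss fit relative to DMSO.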

Cytochrome P450 3A4 (Homo sapiens), sequence (P08684 whole entry, looked up): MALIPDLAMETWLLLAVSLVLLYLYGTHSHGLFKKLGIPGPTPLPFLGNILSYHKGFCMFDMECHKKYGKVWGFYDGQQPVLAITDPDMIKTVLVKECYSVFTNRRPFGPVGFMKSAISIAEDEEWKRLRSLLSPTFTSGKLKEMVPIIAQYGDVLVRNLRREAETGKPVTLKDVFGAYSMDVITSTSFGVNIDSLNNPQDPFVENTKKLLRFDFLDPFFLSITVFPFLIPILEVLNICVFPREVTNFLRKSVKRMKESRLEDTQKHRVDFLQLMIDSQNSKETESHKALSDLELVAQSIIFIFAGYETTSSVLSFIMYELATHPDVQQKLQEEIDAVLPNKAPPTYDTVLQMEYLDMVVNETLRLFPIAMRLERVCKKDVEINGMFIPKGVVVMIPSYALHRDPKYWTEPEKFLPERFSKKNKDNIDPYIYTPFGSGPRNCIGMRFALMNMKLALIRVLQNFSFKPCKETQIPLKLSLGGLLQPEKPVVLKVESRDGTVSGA
Cytochrome P450 3A7 (Homo sapiens), sequence (P24462 whole entry, looked up): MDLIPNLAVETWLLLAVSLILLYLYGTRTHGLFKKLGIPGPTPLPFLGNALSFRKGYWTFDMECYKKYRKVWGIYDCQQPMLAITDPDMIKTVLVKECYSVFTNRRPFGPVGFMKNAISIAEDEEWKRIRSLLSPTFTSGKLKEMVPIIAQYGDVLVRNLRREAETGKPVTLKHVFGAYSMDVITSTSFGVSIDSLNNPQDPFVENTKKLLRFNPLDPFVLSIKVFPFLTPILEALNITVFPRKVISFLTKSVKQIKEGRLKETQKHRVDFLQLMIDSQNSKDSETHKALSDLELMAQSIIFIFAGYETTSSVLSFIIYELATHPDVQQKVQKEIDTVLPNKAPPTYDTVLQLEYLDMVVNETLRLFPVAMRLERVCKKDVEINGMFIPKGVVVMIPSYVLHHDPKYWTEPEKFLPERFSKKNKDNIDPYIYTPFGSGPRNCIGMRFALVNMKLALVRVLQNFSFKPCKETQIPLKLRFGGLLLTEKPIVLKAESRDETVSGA
Cytochrome P450 2C19 (Homo sapiens), sequence (P33261 whole entry, looked up): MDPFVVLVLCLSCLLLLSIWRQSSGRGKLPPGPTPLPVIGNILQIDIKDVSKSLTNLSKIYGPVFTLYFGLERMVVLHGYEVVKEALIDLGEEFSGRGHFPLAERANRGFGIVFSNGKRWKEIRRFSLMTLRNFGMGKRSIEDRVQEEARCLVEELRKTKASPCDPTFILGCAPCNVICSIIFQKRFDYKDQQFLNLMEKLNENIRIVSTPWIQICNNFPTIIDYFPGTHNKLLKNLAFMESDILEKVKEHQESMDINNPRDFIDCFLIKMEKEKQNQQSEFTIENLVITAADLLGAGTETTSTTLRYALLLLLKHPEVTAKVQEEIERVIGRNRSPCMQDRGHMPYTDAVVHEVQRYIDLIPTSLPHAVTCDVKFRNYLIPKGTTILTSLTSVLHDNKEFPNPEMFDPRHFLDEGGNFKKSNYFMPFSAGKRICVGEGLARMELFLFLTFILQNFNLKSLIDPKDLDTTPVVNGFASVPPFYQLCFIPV

As for `CC(C)OC(=O)C(C)(C)Oc1ccc(C(=O)c2ccc(Cl)cc2)cc1`, the molecule was classed as inactive (in test [1]; in [3]; in test [5]; with CYP2C8 (gene 1558); with CYP2C9 (gene 1559); with CYP2E1 (gene 1571)). For the same molecule, the call (in test [6]; in test [7]; in test [8]; in test [9]; in test [11]; with CYP3A5 (gene 1577)) was inactive. Further, the outcome in test [13] and in test [14] was inactive. Besides, the AC50 in test [2] is 28.1 µM (active); in [4] it was 63.3 µM (active); in [10], 0.536 µM (active); in test [12], 50 µM (active).
Consider `S=c1[nH]c2ccccc2s1`, for which the molecule was classed as inactive (in test [1]; in [3]; in test [4]; in test [5]; with CYP2C8 (gene 1558); with CYP2C9 (gene 1559)). The molecule was classed as inactive (with CYP4A11 (gene 1579); in test [6]; in [7]; in test [8]; in test [9]; in [10]). In addition, the call (in test [11]; in the test with CYP3A5 (gene 1577); in test [12]; in test [13]; in test [14]) was inactive. Also, the AC50 in [2] is 10.7 µM (active).
In the case of `COC(=O)CCC(=O)OC`, the molecule was classed as inactive (in test [1]; in test [2]; in [3]; in test [4]; in [5]; in the test with CYP2C8 (gene 1558)). The molecule was called inactive (with CYP2C9 (gene 1559); in the test with CYP4A11 (gene 1579); in test [6]; in [7]; in [8]; in [9]). In addition, the molecule was called inactive (in test [10]; in test [11]; in the test with CYP3A5 (gene 1577); in test [12]; in test [15]; in [13]). In addition, the outcome in [14] was inactive.
